These results are taken from PubChem BioAssay AID463173 (ICCB-Longwood Screening Facility, Harvard Medical School, 2010).

The whole screen tested about 52,000 compounds, of which about 4,300 (8.3%) were called active. This is one part of a sample in which actives are shown more often than they occur. Cut-off read from the data, not from the text of the source: active = survival mostly below about 52% (no sharp cut-off); inactive = mostly above about 56%.

For the experiment, the system named is DeltatarO mutant. Briefly: growth inhibition of S. aureus wild type versus tarO mutant, primary screen, teichoic acid synthesis inhibitors, RN4220, OD600 (AID 463173). The settings on record: OD600, 18 h, active compounds read low, screened at 18.75 µg/mL (by protocol).
On to `O=C(c1ccc(F)cc1)n1nc(-c2cccnc2)nc1NCc1ccc(F)cc1`, for which the survival was 73% (inactive).
For `COc1ccc(NC(=O)CC2C(=O)N(c3cccc(OC)c3)C(=O)N2Cc2cccnc2)cc1` (centres undefined) the value was 94% (inactive).
As to `COc1ccc(CCNC(=O)c2cc(=O)c3ccc(C)cc3o2)cc1OC`, the survival was 62% (inactive).
Under `Cc1ccc(C2CCN(C(=O)Nc3ccc(Cl)cc3)C2)cc1` (centres undefined) stands 81% (inactive); under `Cc1ccccc1Cn1nnc2c(=O)[nH]c(C3CCN(C(=O)c4ccccc4Cl)CC3)nc21`, 17% (active); under `Cc1cc(C)c2c(=O)cc(C(=O)Nc3ccc(S(=O)(=O)N(C)Cc4ccccc4)cc3)oc2c1`, 61% (inactive).
`CCOc1ccc(Nc2nc(Nc3ccc(OCC)cc3)nc(N3CCOCC3)n2)cc1`: the survival was 44% (active).
In the case of `Cc1ccc(CSc2cn(CC(=O)N3CCCCCC3)c3ccccc23)cc1`, the survival was 84% (inactive).
Under `CCOC(=O)c1cnc(NCc2ccc(Cl)cc2)c2ccccc12` stands 91% (inactive).
For `COc1ccc(CNC(=O)C2CCCN(C(=O)c3cnn(-c4ccc(F)cc4)c3-n3cccc3)C2)cc1` (centres undefined) the value was 86% (inactive); for `O=C1C2C3c4ccccc4C(c4ccccc43)C2C(=O)N1Cc1ccccn1` (centres undefined), 83% (inactive); for `COc1cccc(N2CCN(C(=O)CCn3nc(C)c(S(=O)(=O)N4CCCC4)c3C)CC2)c1`, 92% (inactive).
Consider `Cc1ccc(CCNC(=O)Cn2ncc3c([nH]c4ccccc43)c2=O)cc1`, for which the survival is 102% (inactive).
For the compound `Cc1cc(C)cc(NC(=O)CSc2ccc(-c3cccs3)nn2)c1`, the survival is 73% (inactive).
`O=C(Nc1ccc(Cl)cc1)C1CCC(CNS(=O)(=O)c2ccc(Br)s2)CC1` (centres undefined): the survival was 86% (inactive).
For the compound `Cc1cc(=O)[nH]c2nnc(SCc3ccc(C(F)(F)F)cc3)n12`, the survival was 74% (inactive).
For `CCc1nn(CCCC(=O)NCc2ccc(OC)c(OC)c2)c(=O)c2cc3occc3n12` the value was 79% (inactive); for `O=C(O)c1cc(-c2ccccc2)on1`, 100% (inactive); for `COc1cccc(Cn2nnc(C(=O)Nc3cc(C)ccc3C)c2N)c1`, 100% (inactive).
As for `COc1ccccc1N1CCN(S(=O)(=O)c2c(C)sc3ncn(CC(=O)N(C)c4ccc(Cl)cc4)c(=O)c23)CC1`, the survival was 65% (inactive).
Take `O=C(NCc1ccc(F)cc1)C1CCN(c2ncnc3c2nc2n3CCCCC2)CC1`: the survival is 86% (inactive).
As to `CC1=C(C(=O)Nc2cccc(C(F)(F)F)c2)C2(CCCCC2)OC1=O`, the survival is 95% (inactive).
`CCOC(=O)Cn1c(=O)n(CC2CCCO2)c2nc(-c3ccc(C(C)C)cc3)nc(C(N)=O)c21` (centres undefined): the survival is 6% (active).
Consider `Cc1c(C(=O)NCCN(C)C)oc2c1-c1nn(Cc3ccccc3Cl)cc1CC2`, for which the survival was 110% (inactive).
Take `Cc1cccn2c(=O)c3cc(C(=O)NCC(C)C)sc3nc12`: the survival is 63% (active).
Regarding `COc1cccc(N2CC(NC(=O)c3cccs3)CC2=O)c1` (centres undefined), the survival is 74% (inactive).
Regarding `CCOc1ccc(C(=O)Nc2ccc(C(=O)OCc3cc(=O)n4c(C)csc4n3)cc2)cc1`, the survival is 88% (inactive).
With `CC(C)C(=O)Nc1cccc(C(=O)Nc2nnc(C(F)(F)F)s2)c1`, the survival is 58% (inactive).
For the compound `COc1ccc(OCC(=O)Nc2ccc(N3CCN(S(C)(=O)=O)CC3)cc2)cc1`, the survival was 97% (inactive).
Consider `C=Cc1ccc(Cn2c(C(=O)OC)cc3sc(C)cc32)cc1`, for which the survival was 27% (active).
Consider `CCOc1ccc(CNCc2c(C(=O)O)n(Cc3ccc(C)cc3)c3cc(C)ccc23)cc1`, for which the survival is 12% (active).
Under `COc1ccc(CCNC(=O)CCCn2c(=O)c3ccccc3n(Cc3ccccc3C)c2=O)cc1OC` stands 85% (inactive); under `COc1ccc(C(=O)COC(=O)CCCC(=O)Nc2cc(C(F)(F)F)ccc2Cl)cc1`, 53% (inactive).
Consider `N#Cc1ccc(C(=O)NCc2ccc3c(c2)CCN3C(=O)c2ccc(F)cc2)cc1`, for which the survival is 83% (inactive).
For the compound `CCc1nnc2c(NCc3cccc(OC)c3)nc3ccccc3n12`, the survival is 89% (inactive).
Under `CC(=O)c1ccc(NC(=O)c2nc3ccccc3n(C)c2=O)cc1` stands 80% (inactive).
Take `Cc1ccc2c(=O)cc(C(=O)Nc3ccc(S(=O)(=O)N4CCCCC4)cc3)oc2c1C`: the survival was 90% (inactive).
Under `CCOc1ccc(-c2nonc2NC(=O)c2oc3ccc(Br)cc3c2C)cc1` stands 50% (inactive); under `O=C(CSc1nc(-c2cccc(F)c2)[nH]c1-c1ccccc1)Nc1ccc2c(c1)OCCO2`, 94% (inactive).
In the case of `COc1ccc2cc(-c3nc(Cl)c4c5c(sc4n3)CCCC5)c(=O)oc2c1`, the survival is 76% (inactive).
As for `Cc1cccn2c(=O)c3cc(C#N)c(=O)n(-c4nnc(SCc5ccccc5F)s4)c3nc12`, the survival is 70% (inactive).
In the case of `CCN1CCN(CCCNC(=O)c2cnn(-c3ccc(OC)cc3)c2C2CCN(C(=O)OC(C)(C)C)CC2)CC1`, the survival was 95% (inactive).
Consider `CCOc1ccc(C(=O)OC(C)CN2CCCCC2)cc1` (centres undefined), for which the survival is 96% (inactive).
In the case of `COc1ccc(NC(=O)CCCc2nc(-c3ccco3)no2)c(OC)c1`, the survival is 107% (inactive).
Under `N#Cc1nc(/C=C/c2ccc(F)cc2)oc1N1CCN(c2ccccc2)CC1` stands 73% (inactive); under `CCOC(=O)c1ccc(NC(=O)CC2Nc3cccc4cccc(c34)NC2=O)cc1` (centres undefined), 28% (active).
As for `O=C1CC(c2nc(-c3ccccc3)no2)CN1c1ccccc1` (centres undefined), the survival is 25% (active).
On to `CCC(=O)C1=C(c2ccc(F)cc2)N(C(=O)CC)n2cnnc2S1`, for which the survival was 128% (inactive).
Take `Cc1cccc(C(=O)Nc2nnc(S(=O)(=O)N(C)Cc3ccccc3)s2)c1`: the survival was 23% (active).
For `COc1ccc(OC)c(NC(=O)CCc2nc(-c3ccc(C)cc3)no2)c1` the value was 70% (inactive); for `O=C(Cn1c(=O)nc(-c2ccccc2)c2ccccc21)Nc1ccc(Cl)cc1F`, 73% (inactive).
In the case of `COc1ccc(S(=O)(=O)c2c(Nc3ccc(C)cc3)sc(C(=O)c3ccc(C)cc3)c2N)cc1`, the survival was 105% (inactive).
Consider `Cc1ccc(-c2c(C(=O)NCc3ccc(F)cc3)oc(=O)c3ccccc23)cc1`, for which the survival was 57% (inactive).
Regarding `O=C(Nc1ccc(O)cc1)c1cccc(S(=O)(=O)N2CCOCC2)c1`, the survival was 77% (inactive).
For `CC(C)N1C(=O)C(O)(c2c[nH]c3ccccc23)c2ccccc21` (centres undefined) the value was 129% (inactive); for `O=S(=O)(Nc1ccc(F)c(Cl)c1)c1ccc(Br)s1`, 10% (active); for `Cc1ccc(Cn2ccnc2SCC(=O)Nc2ccc3c(c2)OCO3)cc1`, 92% (inactive).
As for `CCOc1cc(C(=O)NCc2nc(-c3cccc(C)c3)no2)cc(OCC)c1OCC`, the survival is 70% (inactive).
Under `COc1ccc(C(=O)N2c3ccc(C)cc3C(C)(c3ccccc3)CC2(C)C)cc1` (centres undefined) stands 25% (active).
Turning to `COc1ccc(-c2nc(CN3CCC(C(=O)NCCCN4CCN(c5ccccc5F)CC4)CC3)c(C)o2)cc1OC`, the survival was 70% (inactive).
For the compound `COc1ccc(NC(=O)c2cnc(Nc3ccc(C)c(Cl)c3)c3ccccc23)cc1OC`, the survival was 51% (inactive).
`Cc1nn2c(=O)cc(COc3ccc(/C=C(\C#N)C(=O)Nc4ccccc4)cc3Cl)nc2s1`: the survival was 49% (active).
Consider `CCc1cc2c(cc3c(=O)n(CC(=O)N4CCC(C)CC4)nc(CC)n32)s1`, for which the survival was 41% (active).
Consider `Cc1ccc(-c2cc(C(=O)N3CCN(S(=O)(=O)c4ccc(Br)s4)CC3)[nH]n2)c(C)c1`, for which the survival was 70% (inactive).
For `COc1ccc(NC(=O)Cn2c(=O)n(CCCC(=O)NCCc3ccc(C)cc3)c(=O)c3ccccc32)cc1Cl` the value was 97% (inactive); for `Cc1cc(C)cc(NC(=O)c2cc(CN3CCCC3)on2)c1`, 88% (inactive).
Consider `COc1cccc(C(=O)Nc2nc(-c3nnn(-c4cccc(Cl)c4C)c3C)ns2)c1`, for which the survival is -5% (active).
Take `CCCC(O)c1nc2ccccc2n1CCCCOc1ccc(OC)cc1` (centres undefined): the survival is 52% (inactive).
Consider `Cc1cccc(NS(=O)(=O)c2ccc3oc(=O)c4ncn(C)c4c3c2)c1C`, for which the survival was 109% (inactive).
As for `N#Cc1c(C(F)(F)F)cc(-c2ccc(F)cc2)nc1SCC(=O)Nc1ccccc1`, the survival was 72% (inactive).
For `COc1ccc(CCNC(=O)CSc2nc3ccccc3nc2Cc2ccc(C)cc2)cc1OC` the value was 35% (active); for `CCOc1ccc(-n2c(SCC(=O)N3CCCCC3)nc3c([nH]c4ccccc43)c2=O)cc1`, 107% (inactive); for `CCc1ccccc1N1CC(c2nc3ccccc3n2CCCOc2ccc(Cl)cc2)CC1=O` (centres undefined), 41% (active).
For the compound `COc1ccc(CCNC(=O)c2ccc(-n3c(C)cc4c3CCCC4)cc2)cc1OC`, the survival is 74% (inactive).
For the compound `Cc1ccc(-n2ncc(C(=O)NCCN3CCc4ccccc4C3)c2C2CCNCC2)cc1C`, the survival is 95% (inactive).
Take `COc1cc(NS(=O)(=O)c2ccc(NC(=O)c3ccc(Cl)cc3Cl)cc2)nc(OC)n1`: the survival was 98% (inactive).
As to `COc1ccccc1N1CCN(C(=O)c2cc(S(=O)(=O)N3CCC(C)CC3)cn2C)CC1`, the survival is 32% (active).
For `COc1cccc(-n2cc(C(=O)Nc3cc(C)c(Cl)cc3OC)c3ccccc3c2=O)c1` the value was 56% (inactive); for `COc1cccc(-c2nc(CS(=O)(=O)CC(=O)Nc3cccc(C(C)=O)c3)c(C)o2)c1`, 71% (inactive); for `CCOC(=O)c1cnc(N2CCN(c3ccc(OC)cc3)CC2)c2ccccc12`, 97% (inactive).
As for `CCOC(=O)CC(NC(=O)CCc1c(C)nc2c(-c3ccccc3)c(C)nn2c1C)c1ccc(C)cc1` (centres undefined), the survival is 63% (inactive).
As to `O=C(Nc1ccc(OC(F)(F)F)cc1)c1cc2c(=O)n3ccccc3nc2s1`, the survival is 87% (inactive).
As for `CCCCn1c(=O)c2oc3ccccc3c2n(Cc2ccccc2C)c1=O`, the survival was 55% (inactive).
For `Cc1ccc(NC(=O)CCNS(=O)(=O)c2cccc3nonc23)cc1Cl`, the survival is 39% (active).
On to `COc1cc(CNCCSc2nnnn2C)cc(Cl)c1OCc1ccccc1`, for which the survival is 44% (active).
Turning to `Cc1ccc(C)c(N2CCN(C(=O)C3CCN(Cc4nc(-c5cccc(Cl)c5)oc4C)CC3)CC2)c1`, the survival is 47% (inactive).
Under `O=C(CN1N=C(c2ccc(Cl)cc2)CCC1=O)NCCc1ccc(Cl)cc1` stands 94% (inactive).
For the compound `COc1ccccc1/C=C/c1nc2ccccc2n1C(C)C`, the survival is 8% (active).
With `Cc1cccc(N2CCN(C(c3ccccc3)c3nnc(-c4ccccc4Cl)o3)CC2)c1C` (centres undefined), the survival was 51% (inactive).
